Screening data from PubChem.
PAFAH2 inh = inhibitors of human PAFAH2. recombinant PAFAH2, FP-rhodamine activity probe, fluorescence polarization. Q99487. inhibition, % at 3.39 µM. 340,000 compounds, 0.99% hits. AID 492956;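 active = inhibition above the mean over all tested compounds plus 3 SD, cut at about 30% in these data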;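 note: inhibitors block probe labeling of enzyme so polarization drops; 0% = enzyme with DMSO and 100% = wells lacking PAFAH2 protein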
PP1 counter = counter-screen for PP5 inhibitors: inhibitors of human PP1-alpha; P62136; purified PP1alpha, OMFP fluorescence; inhibition, % at 6.7 µM; 320,000 compounds, 0.9% hits;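 active = inhibition above the mean inhibition of all tested compounds plus 3 SD, computed separately for each screening campaign, cut at about 15% in these data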
PP5 inh = blocks human protein phosphatase 5 activity; P53041; purified PP5c, OMFP substrate fluorescence; inhibition, % at 6.7 µM; 320,000 compounds, 0.18% hits; AID 1987;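 active = inhibition above the campaign's mean inhibition across all tested compounds plus 3 SD, cut at about 9.5% in these data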;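 note: 0% = DMSO only and 100% = 100 µM cantharidin control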
PAFAH1B2 inh = blocks human PAF acetylhydrolase 1b catalytic subunit 2. inhibition, % at 3.39 µM. 340,000 compounds, 1.2% hits. recombinant PAFAH1B2, FP-rhodamine activity probe, fluorescence polarization;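 active = inhibition above the mean of all tested compounds plus 3 SD, cut at about 24% in these data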;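 note: 0% = enzyme with DMSO and 100% = wells lacking PAFAH1B2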
Target sequence (P68402 whole entry, looked up): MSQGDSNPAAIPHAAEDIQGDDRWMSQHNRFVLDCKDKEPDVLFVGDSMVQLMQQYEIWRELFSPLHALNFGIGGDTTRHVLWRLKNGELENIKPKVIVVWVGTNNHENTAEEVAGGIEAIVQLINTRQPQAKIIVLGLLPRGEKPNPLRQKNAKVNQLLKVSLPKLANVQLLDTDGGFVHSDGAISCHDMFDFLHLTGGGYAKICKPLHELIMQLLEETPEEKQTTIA
pPAFAH FP inh = pPAFAH (human) enzyme inhibition. Q13093. recombinant pPAFAH, FP-rhodamine probe fluorescence polarization. inhibition, % at 3.39 µM. 330,000 compounds, 1.5% hits;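 active = inhibition above the mean inhibition across the screen plus 3 SD, cut at about 25% in these data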;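 note: inhibitors block binding of the rhodamine activity-based probe so polarization drops; 0% = enzyme with DMSO and 100% = wells lacking pPAFAH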
Target sequence (Q13093 whole entry, looked up): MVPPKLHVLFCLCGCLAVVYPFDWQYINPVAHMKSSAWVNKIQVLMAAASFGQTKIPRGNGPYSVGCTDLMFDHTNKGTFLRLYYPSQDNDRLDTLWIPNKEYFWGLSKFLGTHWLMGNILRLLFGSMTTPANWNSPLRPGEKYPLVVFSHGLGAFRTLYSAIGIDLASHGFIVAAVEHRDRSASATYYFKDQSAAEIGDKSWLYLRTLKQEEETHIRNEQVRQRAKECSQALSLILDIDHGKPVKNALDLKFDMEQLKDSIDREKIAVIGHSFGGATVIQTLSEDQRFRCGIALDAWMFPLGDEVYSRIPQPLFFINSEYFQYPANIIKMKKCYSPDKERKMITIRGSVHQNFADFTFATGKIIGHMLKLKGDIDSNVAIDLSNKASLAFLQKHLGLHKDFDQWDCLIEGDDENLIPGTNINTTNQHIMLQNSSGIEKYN
PAFAH1B3 FP inh = PAFAH1B3 (human) inhibition | Q15102 | recombinant PAFAH1B3, FP-rhodamine probe, fluorescence polarization | inhibition, % at 3.39 µM | 340,000 compounds, 0.28% hits | AID 492972;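 active = inhibition above the screen-wide average of all tested compounds plus 3 SD, cut at about 25% in these data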;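 note: 0% = enzyme with DMSO only and 100% = wells lacking PAFAH1B3 protein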
pPAFAH FP conf = pPAFAH (human) inhibition, confirmed | shares compounds with pPAFAH FP inh | recombinant pPAFAH, FP-Rh probe fluorescence polarization | inhibition, % at 3.39 µM | 2,300 compounds, 72% hits | AID 463230;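 active = mean inhibition of the triplicate above the hit cutoff set for the earlier primary screen, cut at about 25% in these data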;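 note: 0% = enzyme with DMSO and 100% = wells lacking pPAFAH enzyme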
PAFAH2 FP conf = confirmation of human PAFAH2 inhibitors | shares compounds with PAFAH2 inh | recombinant PAFAH2, FP-rhodamine activity probe, fluorescence polarization | inhibition, % at 3.39 µM | 2,300 compounds, 65% hits;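 active = mean inhibition over three repeats above a set limit taken from the earlier primary screen, cut at about 30% in these data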;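 note: inhibitor blocks binding of rhodamine activity probe so polarization falls; 0% = enzyme with DMSO and 100% = wells lacking PAFAH2 protein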
The depositor's hits bear a star. This is a sample that favours compounds with a hit; in the whole collection about 3.4% have one here.

How did CCn1c(=NC(=O)c2cccc(N3C(=O)CCC3=O)c2)sc2c(OC)ccc(OC)c21 do in these assays?
PAFAH2 inh: 0; PP1 counter: -6; PP5 inh: -4; PAFAH1B2 inh: 6; pPAFAH FP inh: -7; PAFAH1B3 FP inh: 2

How did Cc1ccc(OCC(=O)N(C)CC(=O)Nc2ccc(F)c(F)c2F)cc1 do in these assays?
PAFAH2 inh: -5; PP1 counter: -2; PP5 inh: 0; PAFAH1B2 inh: 9; pPAFAH FP inh: -3; PAFAH1B3 FP inh: 2

What do the screens show for `O=C(COC(=O)C1CC2C=CC1C2)Nc1cccc(S(=O)(=O)N2CCCCC2)c1` (stereo not drawn)?
PAFAH2 inh: 53*; PP1 counter: 3; PP5 inh: 1; PAFAH1B2 inh: 6; pPAFAH FP inh: 7; PAFAH1B3 FP inh: -2; PAFAH2 FP conf: 41*

What do the screens show for `COc1ccc(S(=O)(=O)N2CCCCCC2)cc1C(=O)NCCc1ccc(F)cc1`?
PAFAH2 inh: -3; PP1 counter: 1; PP5 inh: 2; PAFAH1B2 inh: 6; pPAFAH FP inh: 2; PAFAH1B3 FP inh: 12

How did COc1cccc(NC(=O)Nc2cc(C(=O)NCC3CCCO3)ccc2N2CC3CC(C2)c2cccc(=O)n2C3)c1 (stereo not drawn) do in these assays?
PAFAH2 inh: 7; PP1 counter: -2; PP5 inh: -2; PAFAH1B2 inh: 1; pPAFAH FP inh: 62*; PAFAH1B3 FP inh: 10; pPAFAH FP conf: 61*

How did CC1Cc2ccccc2N1c1ncnc2c1nnn2Cc1ccccc1 (stereo not drawn) do in these assays?
PAFAH2 inh: 11; PP1 counter: -3; PP5 inh: 0; PAFAH1B2 inh: 0; pPAFAH FP inh: 3; PAFAH1B3 FP inh: 0

What do the screens show for `Cc1ccc(S(=O)(=O)N(C)C)cc1NC(=O)COC(=O)c1ccc2c(c1)OCCO2`?
PAFAH2 inh: 64*; PP1 counter: -2; PP5 inh: 1; PAFAH1B2 inh: 9; pPAFAH FP inh: 11; PAFAH1B3 FP inh: 6; PAFAH2 FP conf: 64*

What do the screens show for `O=C(Cn1c(=O)oc2ccccc21)Nc1n[nH]c(=S)s1`?
PAFAH2 inh: -2; PP1 counter: 0; PP5 inh: 1; PAFAH1B2 inh: 10; pPAFAH FP inh: -6; PAFAH1B3 FP inh: 6

How did O=C(N/N=C/c1ccc(O)cc1)c1ccc(NC(=O)c2ccccc2Br)cc1 do in these assays?
PAFAH2 inh: -2; PP1 counter: -1; PP5 inh: 0; PAFAH1B2 inh: 2; pPAFAH FP inh: 1; PAFAH1B3 FP inh: 6

Results for COc1ccc(NC(=O)CN(C2CCCCC2)S(C)(=O)=O)cc1Cl ?
PAFAH2 inh: 3; PP1 counter: -3; PP5 inh: 5; PAFAH1B2 inh: 2; pPAFAH FP inh: 1; PAFAH1B3 FP inh: 6

What do the screens show for `Oc1c(Br)cc(/C=N/Nc2ccc(Cl)nn2)cc1Br`?
PAFAH2 inh: 33*; PP1 counter: 2; PP5 inh: 1; PAFAH1B2 inh: 16; pPAFAH FP inh: 52*; PAFAH1B3 FP inh: 28*; pPAFAH FP conf: 58*

Results for CCCCC[C@H](O)/C=C/[C@H]1[C@H](O)CC(=O)[C@@H]1CCCCCCC(=O)O ?
PP1 counter: 3; PP5 inh: 0; pPAFAH FP inh: 1

How did Cc1cc(=O)oc2c3c(cc(OCC(=O)NCc4cccnc4)c12)OC(C)(C)CC3 do in these assays?
PAFAH2 inh: 20; PP1 counter: -3; PP5 inh: 1; PAFAH1B2 inh: 8; pPAFAH FP inh: 13; PAFAH1B3 FP inh: 8

Results for C/C(=N/Nc1cc(-c2ccccc2)nc(-c2ccccc2)n1)c1ccc(O)cc1 ?
PAFAH2 inh: -7; PP1 counter: 1; PP5 inh: 7; PAFAH1B2 inh: -8; pPAFAH FP inh: 7; PAFAH1B3 FP inh: 6

Results for O=C(CN1C(=O)COc2ccccc21)N(CCCN1CCOCC1)CC1CC=CCC1 (stereo not drawn) ?
PAFAH2 inh: -5; PP1 counter: -3; PP5 inh: 2; PAFAH1B2 inh: 1; pPAFAH FP inh: -3; PAFAH1B3 FP inh: -1

Results for CCOC(=O)c1sc(N/N=C/c2cc(Br)c(O)c(OC)c2)nc1C ?
PAFAH2 inh: 12; PP1 counter: -2; PP5 inh: 4; PAFAH1B2 inh: 0; pPAFAH FP inh: 35*; PAFAH1B3 FP inh: 13; pPAFAH FP conf: 26*

Results for O=C(Nc1ccc2c(c1)OCCO2)c1ccc(Br)s1 ?
PAFAH2 inh: 4; PP1 counter: -1; PP5 inh: 8; PAFAH1B2 inh: 0; pPAFAH FP inh: 2; PAFAH1B3 FP inh: 5

Results for CC(=O)n1nc(-c2ccccc2)nc1NCc1cccs1 ?
PAFAH2 inh: -2; PP1 counter: 2; PP5 inh: 3; PAFAH1B2 inh: 5; pPAFAH FP inh: 4; PAFAH1B3 FP inh: 14

How did O=C(COC(=O)c1ccc(=O)[nH]c1)Nc1cccc(S(=O)(=O)N2CCOCC2)c1 do in these assays?
PAFAH2 inh: 66*; PP1 counter: 0; PP5 inh: 0; PAFAH1B2 inh: -3; pPAFAH FP inh: 0; PAFAH1B3 FP inh: -3; PAFAH2 FP conf: 48*

What do the screens show for `CCCCSCCCNC(=O)c1cn(C)c2ccc(S(=O)(=O)N3CCCC3)cc2c1=O`?
PAFAH2 inh: 0; PP1 counter: 1; PP5 inh: -1; PAFAH1B2 inh: 1; pPAFAH FP inh: 7; PAFAH1B3 FP inh: 13

What do the screens show for `CN1CCN(/C=N/c2c(C#N)cnn2-c2ccccc2)CC1`?
PAFAH2 inh: -1; PP1 counter: 3; PP5 inh: -1; PAFAH1B2 inh: -3; pPAFAH FP inh: 0; PAFAH1B3 FP inh: -1

What do the screens show for `O=C(N/N=C1/CCSC1)c1cc(Br)ccc1O`?
PAFAH2 inh: 16; PP1 counter: 0; PP5 inh: 0; PAFAH1B2 inh: 10; pPAFAH FP inh: 37*; PAFAH1B3 FP inh: 14; pPAFAH FP conf: 11

Results for O=C(O)c1ccccc1Nc1cccc(OCc2ccc3ccccc3n2)c1 ?
PAFAH2 inh: 11; PP1 counter: 13; PP5 inh: 2; PAFAH1B2 inh: 9; pPAFAH FP inh: 36*; PAFAH1B3 FP inh: 7; pPAFAH FP conf: 31*

What do the screens show for `COc1cccc(N2C(=O)CC(Nc3ccc(N4CCOCC4)cc3)C2=O)c1` (stereo not drawn)?
PAFAH2 inh: 33*; PP1 counter: -4; PP5 inh: -2; PAFAH1B2 inh: 6; pPAFAH FP inh: 39*; PAFAH1B3 FP inh: 5; pPAFAH FP conf: 0

Results for Cc1ccc(C(=O)OCC(=O)Nc2sccc2C(N)=O)cc1NC(=O)c1ccco1 ?
PAFAH2 inh: 16; PP1 counter: 6; PP5 inh: 2; PAFAH1B2 inh: -1; pPAFAH FP inh: 1; PAFAH1B3 FP inh: -1
